ASK1 primary – ASK1 kinase inhibitors, primary screen, biochemical, AlphaScreen; 0.99% of 22,000 active; AID 1159602, 2016; Mitogen-activated protein kinase kinase kinase 5 (Homo sapiens), Q99683; inhibition, % at 7.44 µM; AlphaScreen MKK6 phosphorylation by ASK1, luminescence; in the data active = inhibition above about 35%;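 also: 0% = median of compound wells and 100% = no enzyme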
ULK1 inh – ULK1 kinase inhibitors, primary screen, biochemical, AlphaScreen; AlphaScreen Atg13 phosphorylation by ULK1, luminescence; Serine/threonine-protein kinase ULK1 (Homo sapiens), O75385; inhibition, % at 5.96 µM; AID 1259251, 2017; 1.9% of 30,000 active; in the data active = inhibition above about 43%;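 also: 0% = median of compound wells and 100% = no enzyme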
Target sequence (O75385 whole entry, looked up): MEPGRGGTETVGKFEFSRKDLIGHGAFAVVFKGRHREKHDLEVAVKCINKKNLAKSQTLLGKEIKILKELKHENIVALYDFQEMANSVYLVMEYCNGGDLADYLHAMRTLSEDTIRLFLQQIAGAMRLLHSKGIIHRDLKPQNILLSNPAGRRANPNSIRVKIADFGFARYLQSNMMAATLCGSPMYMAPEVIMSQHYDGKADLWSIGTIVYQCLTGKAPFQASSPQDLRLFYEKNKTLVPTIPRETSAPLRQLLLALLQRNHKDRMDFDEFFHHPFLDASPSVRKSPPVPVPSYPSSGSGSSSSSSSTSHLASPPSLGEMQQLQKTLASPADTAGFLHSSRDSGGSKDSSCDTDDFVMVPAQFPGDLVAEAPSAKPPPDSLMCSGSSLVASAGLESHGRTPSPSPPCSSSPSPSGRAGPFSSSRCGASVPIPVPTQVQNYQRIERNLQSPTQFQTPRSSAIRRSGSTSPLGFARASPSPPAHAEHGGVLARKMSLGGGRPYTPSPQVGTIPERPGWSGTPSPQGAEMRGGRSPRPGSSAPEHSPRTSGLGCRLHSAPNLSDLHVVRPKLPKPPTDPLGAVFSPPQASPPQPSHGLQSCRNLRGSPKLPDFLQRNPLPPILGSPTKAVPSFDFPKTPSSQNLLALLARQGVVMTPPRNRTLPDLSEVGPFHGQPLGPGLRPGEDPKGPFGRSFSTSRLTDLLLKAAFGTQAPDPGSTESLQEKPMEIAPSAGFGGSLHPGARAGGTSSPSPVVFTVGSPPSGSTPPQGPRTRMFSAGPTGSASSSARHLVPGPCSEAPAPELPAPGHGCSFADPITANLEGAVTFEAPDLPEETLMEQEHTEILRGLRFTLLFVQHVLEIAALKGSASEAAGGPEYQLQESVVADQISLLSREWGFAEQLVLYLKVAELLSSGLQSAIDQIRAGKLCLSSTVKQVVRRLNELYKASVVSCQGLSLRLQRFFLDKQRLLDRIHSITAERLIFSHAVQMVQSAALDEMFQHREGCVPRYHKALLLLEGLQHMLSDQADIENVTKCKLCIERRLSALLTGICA
Active calls of the source: *; nt = no result shown; ! = not active in a repeat. The list is not random: actives were taken first. Their share in the collection is about 2.5%.

SMILES	ASK1 primary	ULK1 inh
FC(F)(F)c1ccc(Cn2cnc3c(NC4CCN(Cc5ccccc5)CC4)nc(N4CCc5ccccc5C4)nc32)cc1	3	7
Cc1cncc2cccc(NC3CCN(C(=O)[C@H](C)O)CC3)c12	-9	10
CNC(=O)c1ccccc1Nc1cc(Nc2ncccc2C)ncc1C(F)(F)F	-3	62*
COc1cc(Nc2nc(Nc3ccccn3)ncc2C)cc(OC)c1OC	-9	51*
COc1ccc(C(=O)c2oc3ccc(NC(C)=O)cc3c2C)cc1	nt	58*
O=C(NCCc1ccc(O)cc1)C1CCN(c2ccc(N3CCCC3CO)nn2)CC1 (centres undefined)	-10	12
COc1cc2nc(NCc3cccnc3)nc(Nc3ccc(N4CCOCC4)cc3)c2cc1OC	21	17
CCS(=O)(=O)Nc1ccc(-c2ccnc(Nc3ccc(S(N)(=O)=O)cc3)n2)cc1	-8	60*
COc1cc(Nc2ncc(C)c(Nc3cc(OC)c(OC)c(OC)c3)n2)cc(OC)c1OC	20	28
O=C(NCc1cccnc1)c1cccc(-c2ccccc2)c1	-7	-5
CN(C)c1cccc(Nc2nccc(NCCO)n2)c1	3	6
c1cc(Nc2nc(NC3CC3)c3ncn(C4CCCCC4)c3n2)ncn1	-40	44*
Cc1cc(NCCO)nc(N2CCCC2CO)n1 (centres undefined)	4	7
OCCNc1nc(N2CCN(Cc3ccc4c(c3)OCO4)CC2)nc2c1ncn2Cc1ccc(C(F)(F)F)cc1	14	-26
CCOC(=O)C(C)(N)Cc1cc(I)c(Oc2cc(I)c(O)c(I)c2)c(I)c1 (centres undefined)	nt	34
CS(=O)(=O)Nc1ccc(-c2ccnc(Nc3ccc(N4CCOC4=O)cc3)n2)cc1	-3	70*
O=C(NCCS(=O)(=O)N1CCN(c2ccc(F)cc2)CC1)c1cc2ccccc2o1	nt	-1
Cn1cc(-c2ccc3cnc(Nc4ccccc4)cc3c2)cn1	-30	66*
CNC(=O)c1ccccc1Nc1cc(Nc2ccc(N3CCS(=O)CC3)cc2OC)ncc1C#N	22	90*
O=C(Nc1ccc(F)cc1)C1CCCCN1S(=O)(=O)c1cccs1 (centres undefined)	nt	-6
Oc1ccc(CCNc2nc(Nc3ccccc3)nc3nc[nH]c23)cc1	-26	36
N#C/C(=C\c1nn(-c2ccccc2)c(N)c1C#N)c1ccco1	nt	45*
COc1cc(Nc2nc(N)c3[nH]cnc3n2)cc(OC)c1OC	-1	18
O=C(OCC1(COC(=O)c2cccnc2)CCCC(COC(=O)c2cccnc2)(COC(=O)c2cccnc2)C1O)c1cccnc1	nt	45*
Cc1ncn(-c2ccc(Nc3ncc4cccc(-c5ccnn5C)c4n3)cc2)n1	-26	52*
SMILES	ASK1 primary	ULK1 inh
Cn1nccc1Nc1nc(NCc2cccc(C(F)(F)F)c2)c2ncn(-c3ccccc3)c2n1	-12	0
c1ccc(Nc2nc(Nc3ccc(-n4ccnc4)cc3)nc3nc[nH]c23)cc1	-9	24
COc1cc2nc(Nc3ccncn3)nc(Nc3ccc(N4CCOCC4)cc3)c2cc1OC	22	-26
c1ccc(Nc2cc(NCc3cccnc3)ncn2)cc1	-17	4
N[C@H]1CCC[C@H](C(=O)Nc2cccc3c(=O)[nH]cnc23)C1	9	53*
c1ccc(Nc2ccnc(N3CCN(Cc4ccc5c(c4)OCO5)CC3)n2)cc1	9	-17
FC(F)(F)c1cccc(CNc2nc(Nc3ccccn3)nc3nc[nH]c23)c1	-3	-8
Cc1cncc2cccc(S(=O)(=O)N3CCCNC[C@@H]3C)c12	-9	81*!
C[C@@H]1CN(C(=O)Nc2cccc(Nc3nccc(-c4ccc(N5CCC(O)CC5)c(C#N)c4)n3)c2)C[C@H](C)O1	-16	76*
COc1cc(Nc2nc(Nc3nccc4ccccc34)nc3nc[nH]c23)cc(OC)c1OC	-8	1
CC(=O)Nc1ccc(/C=C2/SC(=O)NC2=O)cc1	nt	2
c1ccc(Nc2ccnn2-c2ccnc(Nc3ccc(N4CCOCC4)cc3)c2)cc1	34	-13
CC(=O)Nc1ccc(Nc2nc(N3CCN(Cc4ccc5c(c4)OCO5)CC3)nc3c2ncn3-c2ccsc2)cc1	14	-3
COc1cc(NC(=O)c2ccnc(-c3ccc(N4CCN(C)CC4)cc3)c2)cc(OC)c1OC	11	5
c1nc2nc(Nc3ccc(N4CCOCC4)cc3)nc(NC3CC3)c2[nH]1	-12	56*
O=C(Cc1cn(-c2ccc(N3CCOCC3)nn2)c2ccccc12)NC1CC1	-11	-4
